In PubChem BioAssay (NCI) one finds growth data, which are given here for eight compounds.

Common to all, as to test: NCI-60 one-dose screen, 48 h (100 = growth as untreated, 0 = no growth, -100 = all killed)
Conditions in all cases: 10 µM unless noted

In assay [1] the test system is SK-MEL-2 melanoma.
Assay [2] deals with EKVX NSCLC.
Assay [3] has as its system SN12C renal.
Assay [4] has as its system UO-31 renal.
Assay [5] deals with TK-10 renal.
The subject of assay [6] is ACHN renal.
In assay [7] the test system is CAKI-1 renal.
The subject of assay [8] is A498 renal.
Assay [9] concerns CCRF-CEM leukemia.
The subject of assay [10] is MOLT-4 leukemia.
For assay [11], the system named is RPMI-8226 leukemia.
Assay [12] has as its system OVCAR-8 ovarian.
Assay [13] relates to OVCAR-5 ovarian.
The subject of assay [14] is OVCAR-4 ovarian.
Assay [15] relates to SK-OV-3 ovarian.
The test system of assay [16] is IGROV1 ovarian.
The subject of assay [17] is OVCAR-3 ovarian.
Assay [18] relates to HS 578T breast.
Assay [19] concerns NCI/ADR-RES ovarian.

Each structure is given as a SMILES string. This is part of a sample that, as a whole, favours compounds with a hit. Of some 83,000 tested, about 20% had one in any assay.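 Each cell line was grown in a 96-well plate and treated with one concentration of compound for 48 hours. Values below 10 were considered active.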 Unmarked numbers belong to inactive results. Activity calls are given as the source filed them.

Consider `C[C@H]1[C@H]2[C@H]3CC[C@@H]4[C@@]5(C)CC[C@H](O)C(C)(C)[C@@H]5CC[C@@]4(C)[C@]3(C)CC[C@]23CO[C@]1(C)[C@@H](C(=O)/C=C\c1cccnc1)C3`, for which the growth in assay [1] is 87.3%; in assay [2] it was 101%; in assay [3] it was 62.7%; in assay [4], 58.7%; in assay [5], 31.9%; in assay [6] it was 41.6%. Moreover, the growth was 55.6% in [7]; 72.9% in assay [8]; 30.8% in [9]; 25.2% in assay [10]; 9.55% (active) in assay [11]; 35.1% in assay [12]. For the same compound, the growth was 121% in assay [13]; 49% in assay [14]; 77.8% in [15]; 80.6% in assay [16]; 46.7% in [17]; 82% in assay [18]. Besides, the growth in assay [19] was 78.9%.

For the compound `c1ccc(-c2nc3nonc3nc2-c2ccccc2)cc1`, the growth in assay [1] was 79%; in assay [2], 67%; in assay [3], 68.7%; in assay [4], 36.3%; in assay [5], 81.4%; in [6], 53.9%. The growth was 51% in assay [7]; -10.9% (active) in [8]; 80.7% in assay [9]; 70.9% in [10]; 71.9% in [11]; 72.8% in [12]. Also, the growth in assay [13] is 82.3%; in assay [14], 22.7%; in assay [15], 74%; in assay [16] it was 60.8%; in assay [17] it was 12.8%; in [18], 64.3%. Further, the growth in assay [19] was 74.4%.

Turning to `Cc1cc(O)c(C2=NN(c3ccc(S(N)(=O)=O)cc3)C(/C=C/c3ccccc3)C2)cc1Cl` (configuration not stated), the growth in [1] is 34.1%; in assay [2], 68.8%; in assay [3], 66.4%; in assay [4], 78.2%; in assay [5], 68.3%; in assay [6], 33.1%. Also, the growth in [7] is 48.7%; in [8] it was 39.9%; in assay [9], 66.2%; in assay [10], 73.3%; in assay [11] it was 48.7%; in [12], 38.6%. The growth in [13] is 51%; in [14], 34.6%; in [15], 17%; in assay [16], 16%; in assay [17] it was 29.7%; in [18] it was 39.2%. Besides, the growth in assay [19] was 29.7%.

`Cc1c(C(=O)N[C@@H](Cc2ccccc2)C(=O)C(=O)NCc2ccc(F)cc2)[nH]c2ccccc2c1=O`: the growth was 108% in assay [1]; 85.3% in assay [2]; 78.9% in assay [3]; 106% in assay [4]; 107% in assay [5]; 97.8% in assay [6]. For the same compound, the growth was 96.9% in assay [7]; 75.8% in assay [8]; 103% in [9]; 87.5% in [10]; 87.9% in [11]; 102% in assay [12]. Besides, the growth in assay [13] is 104%; in assay [14], 90.6%; in [15] it was 99.6%; in assay [16], 96.8%; in assay [17], 102%; in [18], 105%. The growth in assay [19] was 102%.

In the case of `COc1nc2ccc(C)cc2cc1-c1nc2c(cnn2-c2ccc(Br)cc2)c(=O)[nH]1`, the growth in [1] was 48.2%; in [2], 53.5%; in [3], 48.5%; in assay [4], 45.7%; in assay [5], 77.3%; in [6] it was 37.6%. Further, the growth in [7] is 48.1%; in assay [8], 7.08% (active); in assay [9], 17.9%; in assay [10], 58.9%; in assay [11], 33.2%; in [12] it was 40.7%. For the same compound, the growth was 73.2% in assay [13]; 58% in assay [14]; 43.3% in assay [15]; 38.4% in [16]; -17% (active) in assay [17]; 34.3% in [18]. In addition, in [19], the growth is 14.2%.

Take `CSc1nc2ccc(C)cc2cc1/C=N/O`: the growth in assay [1] was 74.7%; in [2] it was 67.8%; in assay [3], 91.9%; in assay [4], 66.4%; in assay [5], 101%; in assay [6], 82.8%. Also, the growth in [7] is 80.4%; in [8], 85.2%; in assay [9], 105%; in assay [10] it was 83%; in assay [11] it was 106%; in assay [12], 84.6%. Besides, the growth in [13] is 81.6%; in [14], 91%; in assay [15], 86%; in assay [16], 87.8%; in [17], 106%; in [18] it was 75%. Besides, the growth in assay [19] is 98.1%.

On to `N#Cc1ccc(NC(=O)c2sc3nc4c(cc3c2N)C(=O)CCC4)cc1`, for which the growth in assay [1] was 83%; in assay [2], 93.6%; in assay [3], 98.3%; in assay [4], 104%; in [5] it was 65.9%; in [6], 108%. Further, the growth is 93.3% in assay [7]; 79.6% in [8]; 99.8% in [9]; 115% in assay [10]; 95.7% in [11]; 105% in assay [12]. The growth in [13] was 89.2%; in assay [14], 106%; in assay [15], 106%; in assay [16], 113%; in assay [17], 114%; in assay [18], 111%. In assay [19], the growth is 106%.

For `Brc1c[n+](Cc2ccc3ccccc3c2)cn1Cc1ccc2ccccc2c1`, the growth in assay [1] is 17.3%; in assay [2], 60.1%; in assay [3] it was 37.6%; in assay [4], 77.4%; in assay [5], 43.6%; in [6], 90.6%. Also, the growth is 38.4% in assay [7]; -0.664% (active) in assay [8]; 5.13% (active) in [9]; 12.6% in assay [10]; -46.3% (active) in assay [11]; 8.2% (active) in assay [12]. The growth is 46.8% in [13]; -13.2% (active) in assay [14]; 34.9% in assay [15]; -51% (active) in assay [16]; -4.19% (active) in assay [17]; -7.66% (active) in assay [18]. Further, the growth in [19] was 97.5%.
